# According to PubChem BioAssay (Tox21):
# Several values for one entry are separate records, joined by “and”; a condition that tells them apart may be missing. Identical values can stand only once. Inconclusive results are not listed. Entries that show only a call come without a potency. Activity calls are given as the source filed them. Unless noted, calls come from the whole dose curve.
# Experiments:
# [1] = Nuclear factor erythroid 2-related factor 2/antioxidant responsive element (Nrf2/ARE) small molecule agonists: luciferase reporter gene qHTS assay in human keratinocytes (AID 1919969); note: nearly all actives have a fitted effect of over 35% in size; note: potency is the fitted concentration of half-maximal effect
# [2] = target: Gonadotropin-releasing hormone receptor (Homo sapiens) (UniProt P30968); assay: Human gonadotropin-releasing hormone receptor (GnRHR) small molecule agonists, calcium flux assay in GnRHR-HEK293 cells (AID 1920063); note: nearly all actives have a fitted effect of over 35% in size; note: potency is the fitted concentration of half-maximal effect
# Outline: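 Calcium-dye fluorescence, Ex/Em=480/540, recorded every 1 sec over 3 min after compound addition to GnRHR-HEK293 cells. Cells had been seeded 18 hours earlier and dye-loaded for 1 hour at 37 C. Fifteen concentrations, triplicates.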
# [3] = target: KiSS-1 receptor (Homo sapiens) (UniProt Q969F8); assay: Human kisspeptin (KISS1R) small molecule agonists, calcium flux assay in KISS1R-HEK293 cells (AID 1920064; active = well fitted activation curve with a large enough effect in the repeat runs; note: potency is the fitted concentration of half-maximal effect)
# Outline: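 Calcium flux read-out: kinetic fluorescence at Ex/Em=480/540, 1 s intervals over 3 min, after pin-tool compound addition to dye-loaded KISS1R-HEK293 cells. Fifteen concentrations, triplicates.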
# [4] = G protein-coupled receptor (GPCR) small molecule agonists, calcium flux assay: HEK293 wild type cell line counter screen (AID 1920065); note: potency is the fitted concentration of half-maximal effect
# Outline: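 Agonist mode; 18 h seeding at 37 C, 1 h dye load at 37 C; compounds pinned from DMSO, ATP as positive control; kinetic fluorescence 480/540 nm, 3 min, 1 s reads; 15 concentrations, triplicate.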
# [5] = p53 small molecule agonists, cell-based qHTS assay with human liver microsomes (AID 1963577);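 note: p53 response element beta-lactamase reporter cells with liver microsomes plus NADPH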
# Outline: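 Reporter activation was measured by LiveBLAzer fluorescence intensity in p53RE-bla cells, which had been exposed to compounds for 16 h at 37 C alongside 0.5 mg/mL human liver microsomes and 0.5 mg/mL NADPH (final concentrations).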
# [6] = p53 small molecule agonists, cell-based qHTS assay with rat liver microsomes (AID 1963578)
# Outline: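 Compound in DMSO added to p53RE-bla cells 5 h post-plating; rat microsomes/NADPH 0.5 mg/mL final; 16 h, 37 C; LiveBLAzer 2 h RT.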
# [7] = p53 small molecule agonists, cell-based qHTS assay: qHTS cell viability counter screen (AID 1963581); note: nearly all actives have a fitted effect of over 45% in size; note: potency is the fitted concentration of half-maximal effect
# Outline: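 Cytotoxicity read-out: ATP-based luminescence (CellTiter-Glo, 30 min RT) measured in the same wells as the p53 reporter assay, HCT-116 p53RE-bla cells, 16 h compound exposure at 37 C.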
# [8] = p53 small molecule agonists, cell-based qHTS assay (AID 1963582; active = well fitted activation curve with a large enough effect in the signal ratio in the repeat runs, not every such curve was filed as active; the % refers to the signal ratio; note: potency is the fitted concentration of half-maximal effect)
# Outline: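 Fluorescence intensity read-out of a beta-lactamase reporter under a p53 response element. Cells were exposed to DMSO-dissolved compounds for 16 h at 37 C, then developed with FRET substrate for 2 h at RT.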
# [9] = target: 5-hydroxytryptamine receptor 2A (Homo sapiens) (UniProt P28223); assay: 5-hydroxytryptamine receptor 2A (HTR2A) small molecule antagonists, cell-based qHTS assay (AID 1963586); note: nearly all actives have a fitted effect of over 45% in size
# Outline: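 CHO cells stably expressing human HTR2A were plated for 18 h at 37 C, then loaded with calcium dye for 1 h. Compounds were preincubated 5 min at room temperature before DOI (4 nM solution) was added. Kinetic fluorescence was read for 3 min.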
# [10] = target: Muscarinic acetylcholine receptor M1 (Homo sapiens) (UniProt P11229); assay: Cholinergic receptor muscarinic 1 (CHRM1) small molecule antagonists, cell-based qHTS assay (AID 1963588); note: nearly all actives have a fitted effect of over 40% in size
# Outline: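 Compounds were tested at 15 concentrations in three independent runs. Dye-loaded CHRM1-CHO cells were exposed 5 min at room temperature before stimulation by acetylcholine added at 50nM. Intracellular calcium was read kinetically on FDSS for 3 min.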
# [11] = target: Muscarinic acetylcholine receptor M1 (Homo sapiens) (UniProt P11229); assay: Cholinergic receptor muscarinic 1 (CHRM1) small molecule agonists, cell-based qHTS assay (AID 1963589); note: nearly all actives have a fitted effect of over 35% in size; note: potency is the fitted concentration of half-maximal effect
# Outline: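 Calcium flux read-out: kinetic fluorescence at 1 sec intervals after pin-tool compound addition to dye-loaded CHRM1-CHO cells (human M1). Agonist mode; 15 concentrations tested in triplicate independent runs.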
# [12] = cAMP Responsive Elements (CRE) small molecule agonists, cell-based qHTS assay (AID 1963590); note: potency is the fitted concentration of half-maximal effect
# Outline: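 Beta-lactamase reporter readout: LiveBLAzer B/G FRET substrate, 2 h at room temperature, added after 3 h compound treatment of CRE-bla HEK 293T cells at 37 C/5% CO2.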
# [13] = cAMP Responsive Elements (CRE) small molecule antagonists, cell-based qHTS assay (AID 1963591; active = well fitted inhibition curve with a large enough effect in the signal ratio in the repeat runs, not every such curve was filed as active; the % refers to the signal ratio)
# Outline: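 HEK293T CRE-bla; 18 h preincubation; compound pin-transfer; NKH477 0.25 uM final, 3 h, 37 C; LiveBLAzer FRET substrate 2 h RT.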
# [14] = target: Beta-2 adrenergic receptor (Homo sapiens) (UniProt P07550); assay: Adrenergic beta2 receptor (ADRB2) small molecule antagonists, cell-based qHTS assay (AID 1963592); note: nearly all actives have a fitted effect of over 50% in size; note: potency is the fitted concentration of half-maximal effect
# Outline: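 Assay format: CHO-ADRB2 cells, 18-20hr seeding at 37C/5% CO2, then compound plus 1nM isoproterenol agonist mix for 0.5hr RT. Homogeneous time-resolved fluorescence cAMP detection after 1hr, expressed as 665/615 nm ratio.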
# [15] = target: Beta-2 adrenergic receptor (Homo sapiens) (UniProt P07550); assay: Adrenergic beta2 receptor (ADRB2) small molecule agonists, cell-based qHTS assay (AID 1963593);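 note: CHO cells stably overexpressing human ADRB2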
# Outline: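 CHO cells stably over-expressing ADRB2 were plated overnight at 37C, then dosed with compounds plus a stimulation mix containing 100uM IBMX and 25uM Ro-20-1724 for 0.5hr at room temperature. cAMP was measured by HTRF competition, 1hr.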
# [16] = target: D(2) dopamine receptor (Homo sapiens) (UniProt P14416); assay: Dopamine D2 receptor (DRD2) small molecule agonists, cell-based qHTS assay (AID 1963594); note: nearly all actives have a fitted effect of over 35% in size
# Outline: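 HEK293 cells stably expressing DRD2 were cultured 24 h at 37 C, then given Ro20-1724 (0.1 mM final) and compounds for 10 min at room temperature. NKH477 (200nM) was then added for 30 min. cAMP was read by HTRF.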
# [17] = target: D(2) dopamine receptor (Homo sapiens) (UniProt P14416); assay: Dopamine D2 receptor (DRD2) small molecule antagonists, cell-based qHTS assay (AID 1963595; active = well fitted inhibition curve with a large enough effect in the signal ratio in the repeat runs, with a control signal flat; the % refers to the signal ratio)
# Outline: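 Antagonist mode in DRD2-HEK293 cells: after compound addition with 0.1 mM Ro20-1724, cells received quinpirole (12 nM) and NKH477 (200 nM) for 30 min at room temperature; HTRF cAMP read after 1 h detection.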
# [18] = p53 small molecule agonists, cell-based qHTS assay with human liver microsomes: qHTS cell viability counter screen (AID 1963579); note: nearly all actives have a fitted effect of over 45% in size; note: potency is the fitted concentration of half-maximal effect
# Outline: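 HLM-supplemented (0.5 mg/mL final) and NADPH-supplemented (0.5 mg/mL final) p53RE-bla cultures, 4,000 cells per well, were dosed with compounds in DMSO for 16 h at 37 C; luminescent ATP detection (CellTiter-Glo, 30 min, room temperature) quantified surviving cells.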
# [19] = target: 5-hydroxytryptamine receptor 2A (Homo sapiens) (UniProt P28223); assay: 5-hydroxytryptamine receptor 2A (HTR2A) small molecule agonists, cell-based qHTS assay (AID 1963587); note: nearly all actives have a fitted effect of over 30% in size; note: potency is the fitted concentration of half-maximal effect
# Outline: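 HTR2A-CHO cells, plated 18 h at 37 C/5% CO2, dye-loaded 1 h at 37 C; compounds in DMSO added by pin tool (agonist mode). Intracellular calcium flux read as kinetic fluorescence on FDSS over 2 min at 1 s intervals.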
# [20] = p53 small molecule agonists, cell-based qHTS assay with rat liver microsomes: qHTS cell viability counter screen (AID 1963580); note: nearly all actives have a fitted effect of over 45% in size
# Outline: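 Luminescent ATP readout (CellTiter-Glo, 30 min at room temperature) reports viability of p53RE-bla HCT-116 cells after 16 h at 37 C with test compounds under metabolic activation by rat liver microsomes and NADPH at 0.5 mg/mL final each.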
# Gonadotropin-releasing hormone receptor (Homo sapiens), sequence (P30968 whole entry, looked up): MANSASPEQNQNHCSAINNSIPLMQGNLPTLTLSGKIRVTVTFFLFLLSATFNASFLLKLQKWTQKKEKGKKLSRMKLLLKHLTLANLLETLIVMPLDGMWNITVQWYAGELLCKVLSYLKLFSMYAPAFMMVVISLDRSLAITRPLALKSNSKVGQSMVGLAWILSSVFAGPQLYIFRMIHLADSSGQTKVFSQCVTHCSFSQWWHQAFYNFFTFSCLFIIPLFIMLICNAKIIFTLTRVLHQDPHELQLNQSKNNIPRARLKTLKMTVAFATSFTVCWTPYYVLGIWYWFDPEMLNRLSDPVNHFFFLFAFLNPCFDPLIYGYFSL
# Beta-2 adrenergic receptor (Homo sapiens), sequence (P07550 whole entry, looked up): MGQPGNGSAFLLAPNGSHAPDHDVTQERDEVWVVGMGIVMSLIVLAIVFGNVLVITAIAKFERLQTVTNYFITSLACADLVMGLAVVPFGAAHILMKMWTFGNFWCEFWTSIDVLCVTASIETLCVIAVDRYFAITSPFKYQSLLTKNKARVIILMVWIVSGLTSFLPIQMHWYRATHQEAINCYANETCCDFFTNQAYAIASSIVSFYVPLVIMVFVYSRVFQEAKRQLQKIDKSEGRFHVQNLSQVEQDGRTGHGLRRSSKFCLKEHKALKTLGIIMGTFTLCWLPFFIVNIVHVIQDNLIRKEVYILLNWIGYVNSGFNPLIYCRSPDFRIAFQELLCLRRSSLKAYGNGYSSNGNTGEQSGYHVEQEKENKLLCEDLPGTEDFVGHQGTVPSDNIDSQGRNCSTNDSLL
# D(2) dopamine receptor (Homo sapiens), sequence (P14416 whole entry, looked up): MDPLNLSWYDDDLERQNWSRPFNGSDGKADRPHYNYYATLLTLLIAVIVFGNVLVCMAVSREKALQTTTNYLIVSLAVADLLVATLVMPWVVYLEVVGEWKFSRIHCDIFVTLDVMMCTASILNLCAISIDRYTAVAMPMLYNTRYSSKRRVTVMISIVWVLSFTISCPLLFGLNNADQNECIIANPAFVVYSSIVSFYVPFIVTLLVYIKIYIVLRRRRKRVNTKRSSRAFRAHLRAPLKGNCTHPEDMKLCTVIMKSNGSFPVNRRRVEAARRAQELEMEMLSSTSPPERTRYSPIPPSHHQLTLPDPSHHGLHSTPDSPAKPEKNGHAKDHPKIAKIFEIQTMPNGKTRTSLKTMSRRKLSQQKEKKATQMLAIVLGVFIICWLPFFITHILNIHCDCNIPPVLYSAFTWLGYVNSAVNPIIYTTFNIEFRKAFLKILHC
# KiSS-1 receptor (Homo sapiens), sequence (Q969F8 whole entry, looked up): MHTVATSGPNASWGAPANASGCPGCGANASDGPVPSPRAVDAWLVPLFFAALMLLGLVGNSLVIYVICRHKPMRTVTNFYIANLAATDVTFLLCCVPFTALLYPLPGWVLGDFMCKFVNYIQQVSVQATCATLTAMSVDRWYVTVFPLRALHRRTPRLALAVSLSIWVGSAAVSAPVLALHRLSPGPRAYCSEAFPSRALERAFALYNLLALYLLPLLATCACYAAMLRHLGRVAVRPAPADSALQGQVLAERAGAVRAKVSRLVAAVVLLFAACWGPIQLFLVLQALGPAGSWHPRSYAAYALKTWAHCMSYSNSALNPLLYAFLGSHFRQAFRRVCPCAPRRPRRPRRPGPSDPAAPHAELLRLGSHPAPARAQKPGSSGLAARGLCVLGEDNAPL
# Muscarinic acetylcholine receptor M1 (Homo sapiens), sequence (P11229 whole entry, looked up): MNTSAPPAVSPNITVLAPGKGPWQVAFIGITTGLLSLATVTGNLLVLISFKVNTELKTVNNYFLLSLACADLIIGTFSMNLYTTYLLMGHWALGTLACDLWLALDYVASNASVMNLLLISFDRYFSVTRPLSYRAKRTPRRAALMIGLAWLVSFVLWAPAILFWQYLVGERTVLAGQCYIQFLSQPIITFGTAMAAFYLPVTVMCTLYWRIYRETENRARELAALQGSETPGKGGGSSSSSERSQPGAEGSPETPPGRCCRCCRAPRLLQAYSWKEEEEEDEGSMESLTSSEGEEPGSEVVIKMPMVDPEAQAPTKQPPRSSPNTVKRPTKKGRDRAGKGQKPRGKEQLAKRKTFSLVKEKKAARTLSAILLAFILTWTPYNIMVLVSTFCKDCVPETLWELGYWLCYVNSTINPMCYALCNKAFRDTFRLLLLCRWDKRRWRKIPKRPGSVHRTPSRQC
# 5-hydroxytryptamine receptor 2A (Homo sapiens), sequence (P28223 whole entry, looked up): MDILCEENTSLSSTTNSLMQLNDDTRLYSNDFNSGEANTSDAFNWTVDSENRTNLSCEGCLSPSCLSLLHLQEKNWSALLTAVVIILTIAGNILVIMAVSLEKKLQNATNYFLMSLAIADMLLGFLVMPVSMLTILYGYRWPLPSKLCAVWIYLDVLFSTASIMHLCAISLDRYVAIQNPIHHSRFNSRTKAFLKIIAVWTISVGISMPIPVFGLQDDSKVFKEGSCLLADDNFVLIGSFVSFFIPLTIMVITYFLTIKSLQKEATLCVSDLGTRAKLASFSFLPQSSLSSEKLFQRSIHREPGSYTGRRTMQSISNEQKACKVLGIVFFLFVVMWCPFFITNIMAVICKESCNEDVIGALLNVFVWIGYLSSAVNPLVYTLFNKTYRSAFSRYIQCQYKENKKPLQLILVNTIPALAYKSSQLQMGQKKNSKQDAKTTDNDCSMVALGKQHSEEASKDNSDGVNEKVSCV
SMILES,Potency [1],Potency [2],Potency [3],Potency [4],Potency [5],Potency [6],Potency [7],Potency [8],Potency [9],Potency [10],Potency [11],Potency [12],Potency [13],Potency [14],Potency [15],Potency [16],Potency [17],Potency [18],Potency [19],Potency [20]
CCC1OCC(COc2ccc(Oc3ccccc3)cc2)O1 (stereo not drawn),68.6 µM (active),inactive,inactive,inactive,inactive,inactive,inactive,inactive,inactive,inactive,inactive,inactive,inactive,inactive,inactive,inactive,inactive,–,–,–
CC(O)(c1ccc(Cl)cc1)c1ccc(Cl)cc1,inactive,inactive,inactive,inactive,inactive,–,inactive,inactive,–,inactive,inactive,–,–,–,–,inactive,inactive,45.8 µM (active),49 µM (active),–
O=C(Nc1ccccc1)c1cc(Cl)ccc1O,13.7 µM (active),inactive,inactive,12.3 µM (active),inactive,inactive,40.8 µM (active),–,–,inactive,inactive,–,–,61.1 µM (active),–,inactive,inactive,–,inactive,–
CC1=C(/C=C/C(C)=C/C=C/C(C)=C\C=O)C(C)(C)CCC1,64.9 µM (active),inactive,inactive,inactive,inactive,inactive,inactive,–,inactive,inactive,inactive,–,–,inactive,–,inactive,inactive,–,inactive,–
Cc1nc(Nc2ncc(C(=O)Nc3c(C)cccc3Cl)s2)cc(N2CCN(CCO)CC2)n1,inactive,inactive,inactive,inactive,inactive,inactive,–,inactive,inactive,inactive,inactive,841 nM (active),inactive,inactive,inactive,–,inactive,–,–,inactive
OCC1CC=CCC1 (stereo not drawn),inactive,inactive,inactive,inactive,–,–,inactive,–,inactive,inactive,inactive,–,inactive,inactive,inactive,inactive,inactive,inactive,inactive,inactive
CCCC(=O)OC[C@@H](OC(=O)CCC)[C@@H](OC(=O)CCC)[C@H](Cn1c2nc(=O)[nH]c(=O)c-2nc2cc(C)c(C)cc21)OC(=O)CCC,inactive,7.56 µM (active),16.9 µM (active),15.1 µM (active),–,–,inactive,–,inactive,inactive,19 µM (active),–,–,inactive,–,inactive,–,inactive,–,inactive
CCCCCOC(=O)COc1cc(N2C(=O)C3=C(CCCC3)C2=O)c(F)cc1Cl,61.1 µM (active),inactive,inactive,inactive,–,–,inactive,–,inactive,–,inactive,inactive,–,–,–,inactive,inactive,inactive,inactive,inactive
CCN(C)C(=O)Oc1cccc([C@H](C)N(C)C)c1,inactive,inactive,inactive,inactive,–,–,inactive,inactive,inactive,inactive,inactive,inactive,inactive,–,–,inactive,inactive,inactive,inactive,inactive
CCCCCCCCOC(=O)c1ccc(O)cc1,inactive,inactive,inactive,inactive,–,–,–,–,inactive,inactive,inactive,inactive,–,inactive,–,–,inactive,45.8 µM (active),–,inactive
COc1cccc2sc(N)nc12,inactive,inactive,inactive,inactive,–,–,inactive,–,inactive,inactive,inactive,–,inactive,inactive,–,inactive,inactive,inactive,inactive,inactive
O=C(NS(=O)(=O)/C=C/c1cccs1)c1ccc(F)cc1Br,27.3 µM (active),inactive,inactive,inactive,–,–,inactive,–,–,inactive,inactive,inactive,–,inactive,–,inactive,inactive,inactive,inactive,inactive
Nc1ccc2cc3ccc(N)cc3nc2c1,1.54 µM (active) and 6.68 µM (active),38.9 µM (active) and 16.9 µM (active),49 µM (active) and 23.9 µM (active),38.9 µM (active) and 16.9 µM (active),–,–,inactive,1.82 µM (active),inactive,inactive,43.6 µM (active) and 23.9 µM (active),–,–,–,–,inactive,inactive,inactive,19.5 µM (active) and 19 µM (active),inactive
Clc1cccc(-c2cc(Cl)cc(Cl)c2)c1,inactive,inactive,inactive,inactive,–,–,–,–,inactive,inactive,inactive,inactive,inactive,inactive,–,inactive,–,inactive,inactive,inactive
O=C1CCCCCO1,inactive,inactive,inactive,inactive,–,–,–,–,inactive,–,inactive,inactive,inactive,inactive,–,inactive,inactive,inactive,inactive,inactive
